# Measurements: PubChem BioAssay (NCATS)
# Results filed as inconclusive are left out. Entries that show only a call come without a potency. Values without a mark were called inactive. Calls of active or inactive are those of the source. The call rests on the fitted dose curve; in most records, active means well fitted inhibition curve with a large enough effect; inconclusive means small, poorly fitted or top-dose-only effect; inactive means flat fitted curve, though single readings scatter.
# Test system: Zika virus NS2B-NS3 protease
# Test: Primary screen GU AMC qHTS for Zika virus inhibitors (AID 1347154); further: nearly all actives have a fitted effect of over 70% in size
# Details: Zika NS2B-NS3 unlinked protease, AMC fluorogenic substrate; series mostly up to 54.1 µM
# Outline: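 Fluorogenic AMC-substrate cleavage by noncovalent NS2B-NS3 protease complex (25 nM, pH 8.0 Tris buffer with Tween 20) followed for 15 minutes at room temperature (~20% conversion). Percent inhibition from ex340/em450 signal change, fitted by 4-parameter Hill equation.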
# Potency means the concentration at half of the fitted maximal effect.
SMILES,Potency,"activity change, negative = inhibition"
O=C(c1ccccc1)c1ccccc1,inactive,
COc1c(N2C[C@@H]3CCCN[C@@H]3C2)c(F)cc2c(=O)c(C(=O)O)cn(C3CC3)c12,14.4 µM (active),
O=C1CC2(CCCC2)CC(=O)N1CCNCC1COc2ccccc2O1 (configuration not stated),inactive,
Cc1oc(-c2ccccc2)nc1CCC(=O)c1ccc(CC2SC(=O)NC2=O)cc1 (configuration not stated),inactive,
Cc1ccc(-c2ccccc2C#N)cc1,inactive,
c1ccc(C(O[C@H]2CCCN(CCc3ccc4c(c3)OCO4)C2)c2ccccc2)cc1,inactive,
O=C(CO)[C@@H](O)[C@H](O)[C@@H](O)CO,inactive,
O=C(CS(=O)Cc1ccco1)NC/C=C\COc1cc(CN2CCCCC2)ccn1 (configuration not stated),inactive,
CN1Cc2cc(C(=O)N3CCC(C4CCNCC4)CC3)ccc2NC(CC(=O)O)C1=O (configuration not stated),inactive,
Brc1ccccc1-c1ccccc1,inactive,
COC(=O)C1=C(C)NC(C)=C(C(=O)OCCc2ccc(N3CCN(C(c4ccccc4)c4ccccc4)CC3)cc2)C1c1cccc([N+](=O)[O-])c1 (configuration not stated),inactive,
Cc1ccccc1N1CCN(CCc2nnc3n2CCCC3)CC1,inactive,
O=C(O)/C=C(\CC(=O)O)C(=O)O,inactive,
C#CC(C)(CC)OC(=O)c1ccccc1C(=O)O (configuration not stated),inactive,
CN(C(=O)C(Cl)Cl)c1ccc(OC(=O)c2ccco2)cc1,inactive,
NCC[C@H](O)C(=O)N[C@@H]1C[C@H](N)[C@@H](O[C@H]2O[C@H](CN)[C@@H](O)[C@H](O)[C@@H]2O)[C@H](O)[C@@H]1O[C@H]1O[C@H](CO)[C@@H](O)[C@H](N)[C@@H]1O,,-0.909% [at 0.59 µM]
Cc1ccc(CCn2c3c(c4cc(Cl)ccc42)CN(C)CC3)cn1,inactive,
